Compound activity as filed in PubChem BioAssay.
Most compounds without a hit are left out; they make up all but 1.3% or so of the library.
Bcl-xL primary: blocks human Bcl-xL binding to Bim BH3 peptide. actives 0.7% (n = 320,000). GST-Bcl-xL / FITC-Bim BH3 peptide fluorescence polarization. inhibition, % at 10.9 µM;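 active = inhibition above the mean of all tested compounds plus 3 SD, cutoff set per campaign, cut at about 30% in these data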;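 also: 0% = DMSO wells and 100% = unlabeled Bim-BH3 peptide competitor; inhibitors lower millipolarization by displacing the labeled peptide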
EBV gp42 block: blocks Epstein-Barr virus glycoprotein 42 binding | Q1HVG2 | Fluorescence polarization binding assay, mP read-out | inhibition, % (tested at 21.74 µM) | actives 0.42% (n = 220,000); in the data active = inhibition above about 50%
E coli Lon inh: inhibitors of E. coli Lon protease; inhibition, % at 7.94 µM; P0A9M0; purified E. coli Lon protease, fluorescence polarization; actives 0.42% (n = 360,000); AID 602123; in the data active = inhibition above about 13%, passing the limit was not always enough;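 also: 0% = enzyme with probe and DMSO and 100% = no enzyme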
Target sequence (P0A9M0 whole entry, looked up): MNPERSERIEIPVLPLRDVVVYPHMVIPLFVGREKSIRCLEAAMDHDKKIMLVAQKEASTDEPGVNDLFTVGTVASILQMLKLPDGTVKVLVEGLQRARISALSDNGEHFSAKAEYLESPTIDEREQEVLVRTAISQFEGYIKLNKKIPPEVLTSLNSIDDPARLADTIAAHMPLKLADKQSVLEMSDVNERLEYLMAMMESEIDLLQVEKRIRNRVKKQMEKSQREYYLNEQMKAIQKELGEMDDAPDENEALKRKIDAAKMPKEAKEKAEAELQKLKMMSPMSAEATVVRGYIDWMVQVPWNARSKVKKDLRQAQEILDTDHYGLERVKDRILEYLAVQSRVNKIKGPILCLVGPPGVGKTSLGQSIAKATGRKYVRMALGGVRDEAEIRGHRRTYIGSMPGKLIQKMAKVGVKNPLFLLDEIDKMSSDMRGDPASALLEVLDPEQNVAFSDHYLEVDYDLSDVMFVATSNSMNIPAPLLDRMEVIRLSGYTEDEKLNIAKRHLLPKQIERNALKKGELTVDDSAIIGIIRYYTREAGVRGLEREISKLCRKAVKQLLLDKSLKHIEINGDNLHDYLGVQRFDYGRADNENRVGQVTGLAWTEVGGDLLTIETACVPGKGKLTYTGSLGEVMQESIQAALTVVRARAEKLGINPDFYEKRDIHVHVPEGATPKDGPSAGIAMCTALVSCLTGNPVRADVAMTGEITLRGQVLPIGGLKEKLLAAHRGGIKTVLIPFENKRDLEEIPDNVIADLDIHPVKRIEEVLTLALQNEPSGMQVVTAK
GLD-1 RNA inh: GLD-1-TGE RNA interaction inhibition (C. elegans) | Q17339 | purified GLD-1 + fluorescein TGE RNA, fluorescence polarization | inhibition, % at 5.96 µM | actives 0.44% (n = 320,000);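 active = percent inhibition above a per-plate cutoff, the plate mean of test compounds plus 3 SD, cut at about 30% in these data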;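 also: 0% = DMSO wells with GLD-1 and probe and 100% = wells lacking GLD-1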
MEX-5 binding: C. elegans MEX-5 TCR-2 RNA binding activity; actives 0.38% (n = 300,000); MEX-5/FITC-TCR2 RNA binding, fluorescence polarization; active compounds read low; activity score (negative = inhibition of binding), % at 10 µM;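 active = inhibition past about -25% in most replicates, and total fluorescence under double the plate's negative control median, limit read from the data; inconclusive = replicates evenly split on the limit, or fluorescence at least double controls; inactive = too little inhibition in most replicates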;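 also: 0% = DMSO and -100% = 5 µM competing unlabeled TCR2 RNA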
eLon confirm: confirmation of E. coli Lon protease inhibitors. inhibition, % at 7.94 µM. purified E. coli Lon, fluorescence polarization. actives 31% (n = 1,400). shares compounds with E coli Lon inh; in the data active = inhibition above about 16%;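 also: 0% = enzyme with probe and DMSO and 100% = no enzyme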
An asterisk follows results filed as active; ? = inconclusive; / = no result shown; + = active, no number; ! = a repeat was not active.

SMILES | Bcl-xL primary | EBV gp42 block | E coli Lon inh | GLD-1 RNA inh | MEX-5 binding | eLon confirm
N#Cc1ccc(S(=O)(=O)NC2CC2)cc1 | 3 | / | 20* | 2 | -1 | 42*
COc1ccc(C)cc1S(=O)(=O)Nc1ccc(-n2c(C)nc3ccccc3c2=O)cc1 | 0 | / | -4 | -2 | 3 | /
Cc1[nH]c(=O)sc1C(=O)NCc1ccc([N+](=O)[O-])cc1 | / | / | -1 | / | / | /
Cc1ccc(C2N(c3ccccc3)C(=O)N3CCCN23)cc1 (configuration not stated) | 3 | 3 | 36* | -3 | -1 | -11
CC1(C(=O)Nc2cccnc2)Cc2c(-c3ccc4c(c3)OCO4)ccnc2O1 (configuration not stated) | / | / | 5 | / | / | /
CN(C)c1ccc(C(=S)N2CCCCC2)cc1 | 4 | -11 | 46* | 3 | -4 | 5
O=C(NCc1ccc(F)cc1F)[C@@H]1CCCN1C(=O)[C@@H]1CCCN1C(=O)c1cccs1 | / | / | -2 | / | / | /
COc1ccc(-c2cc(C(=O)N/N=C(\C)c3cccnc3)c3ccccc3n2)c(OC)c1 | 6 | / | 3 | -4 | -5 | /
COc1ccc(NC(=O)NNc2cc(N3CCOCC3)nc(N3CCOCC3)n2)cc1 | -3 | -15 | 34* | -3 | -2 | 15
COC(=O)CN(c1ccc2c(c1)OCO2)S(C)(=O)=O | 1 | 5 | 17* | 8 | -1 | 7
NC(=O)NC1NC(=O)NC1=O (configuration not stated) | 1 | -7 | -10 | 4 | -2 | /
CC(C)C[C@@H](CN1CCC[C@H]1CN1C(=O)C(=O)NC[C@@H]1Cc1ccc(O)cc1)N1C[C@H](Cc2ccccc2)N(CCc2ccccc2)C(=O)C1=O | / | / | 11* | / | / | -1
CNc1c2cccc(C)c2nc2c(C(=O)NCCN(C)C)cccc12 | / | / | 178* | / | / | 195*
Cc1ccc(C)c2c1c1ccccc1n2C | 0 | -6 | 2 | 0 | 0 | /
CN(CCCn1ccc(NC(=O)OCc2ccccc2)nc1=O)Cc1ccco1 | / | / | 0 | / | / | /
Cc1ccc(C(=O)N2CCCN(c3nc4cc5c(cc4cc3C#N)OCO5)CC2)cc1 | 87* | / | 73* | 58* | -5 | 5
C=CC[C@H](CC(=O)N(CCO)Cc1ccccc1)C(=O)N[C@H](COC(=O)[C@@H](CC=C)CC(=O)OC(C)(C)C)c1ccccc1 | / | / | 20* | 2 | / | 11
O=C1C=CC(=O)c2c(O)c(N3CCN(CCOCCO)CC3)c(Br)c(O)c21 | / | / | 126* | / | / | 114*
Oc1cc(CNC2CCCCC2)c(O)cc1CNC1CCCCC1 | / | / | 45* | / | / | 17*
CCN(CC(=O)NCc1ccc(F)cc1)CC(=O)Nc1ccc(Br)cc1F | / | / | 22* | -2 | / | -2
O=C(O)c1c2c(nc3ccccc13)/C(=C/c1ccc(OC(F)F)cc1)CCC2 | 8 | / | -2 | 11 | -2 | /
Cc1cc(Cl)ccc1OC(C)C(=O)NNC(=O)C1CCCCC1C(=O)O (configuration not stated) | / | / | -9 | / | 2 | /
CCC1(c2ccccc2)NC(=O)N(CC(=O)Nc2ccccc2N2CCCC2)C1=O (configuration not stated) | 19 | / | 7 | 12 | -2 | /
Cn1c(C(=O)NCCN2CCOCC2)cc2c(=O)n(C)c3ccccc3c21 | 2 | -26 | 0 | 8 | -4 | /
Cc1ccc(NC2=CC(=O)CC(C)(C)C2)c(N)c1 | 7 | 0 | 79* | 7 | 0 | -13
SMILES | Bcl-xL primary | EBV gp42 block | E coli Lon inh | GLD-1 RNA inh | MEX-5 binding | eLon confirm
Cc1cc[n+](-c2[nH]c(=O)sc2/C=N/NC([S-])=Nc2ccccc2)cc1C | 129* | 64* | 95* | 131* | -6 | 33*
Nc1ccc2c3c(cccc13)-c1ccccc1-2 | / | / | 189* | / | / | +
O=C(Oc1ccc2c3c(c(=O)oc2c1)CCCC3)c1cccs1 | 2 | 2 | 18* | 4 | 3 | 25*
CCc1c(C(C)S(=O)(=O)c2ccc(C)cc2)[nH]c(=O)n1-c1ccc(C)cc1 (configuration not stated) | 9 | -15 | 63* | 9 | 2 | 8
CCCCC(=O)NC(=S)NNS(=O)(=O)c1ccccc1 | 12 | -12 | 20* | 0 | 1 | -97
CC(=O)NNc1cc(N2CCOCC2)nc(N2CCOCC2)n1 | 0 | -8 | -14 | -30 | 4 | /
CN(C)c1cc2c3ccccc3n(C)c2cc1N | / | / | 41* | / | / | 52*
COc1ccc(C(C(=O)NC2CCCC2)N(CC2CCCO2)C(=O)Cn2nnc(-c3ccc(C)o3)n2)cc1 (configuration not stated) | 4 | -4 | 18* | 7 | 1 | -10
COc1ccc(S(=O)Cc2ccc(C(=O)NCc3cccc(OC)c3)o2)cc1 (configuration not stated) | 6 | / | -5 | 4 | -1 | /
COc1c(O)cccc1[C@H](O)C1CCN(CCc2ccc(F)cc2)CC1 | 50* | / | 71* | 66* | -39* | 13
Cc1cc(Cl)ccc1OCC(=O)NNC(=O)c1cnccn1 | 3 | 4 | 10 | 6 | -5 | /
Nc1nc(Cl)cc(Oc2ccc([N+](=O)[O-])cc2)n1 | 6 | / | 16* | -7 | -1 | 20*
O=C(N/N=C/c1cccc(OC(=O)c2cccc(Br)c2)c1)c1ccncc1 | -1 | / | 7 | -3 | 3 | /
CCN(CC)S(=O)(=O)c1ccc(NC(=O)CC(NC(C)=O)c2ccccc2)cc1 (configuration not stated) | 5 | -15 | 17* | -2 | 0 | -5
O=C(COC(=O)c1nc(Cl)ccc1Cl)Nc1ncc(Cl)cc1Cl | 12 | / | 77* | 8 | -8 | -7
O=C1CSC(=S)N1c1ccc(F)cc1 | -7 | / | / | -7 | 1 | /
CN(CC(=O)Nc1cccc(S(=O)(=O)N(C)c2ccccc2)c1)Cc1cccs1 | / | / | -10 | / | / | /
CCC(=NCc1ccccc1)C1=C(O)C(C(=O)OC)C(C)(C)CC1=O (configuration not stated) | 4 | -3 | 1 | 2 | -1 | /
CCOC(=O)Cn1nc(-c2ccc(F)cc2)cc(Cc2ccccc2)c1=O | -2 | / | 1 | 5 | 1 | /
C/C(N)=C(/C#N)C(=O)COC(=O)C1Cc2ccccc2CN1S(C)(=O)=O (configuration not stated) | 0 | 1 | 16*! | 6 | 1 | 2
Cc1nc(CCNC(=O)CC2C(=O)NCCN2CC(C)(C)C)nc2c1CCC2 (configuration not stated) | 28 | / | 22* | 18 | -1 | 12
CCc1ccc(N2CC(C(=O)Nc3nc4ccc(S(C)(=O)=O)cc4s3)CC2=O)cc1 (configuration not stated) | 4 | / | -6 | 9 | 0 | /
CN1C(=O)c2cccc3c(Cl)ccc(c23)C1=O | 7 | 2 | 4 | 4 | -2 | /
CCC(C)NS(=O)(=O)c1ccc(NC(=O)C2CCN(C(=O)c3ccco3)CC2)cc1 (configuration not stated) | 6 | / | -4 | 6 | 2 | /
